# According to article PMC7862700, “An all-to-all approach to the identification of sequence-specific readers for epigenetic DNA modifications on cytosine”:
# Columns and labels:
# Test in all cases: DAPPL (digital affinity profiling via proximity ligation, sequencing); 10 mM Tris-HCl pH 7.5, 50 mM NaCl, 1 mM DTT, 4% glycerol, room temperature, 30 min; GST-TFs on glutathione beads, 16-mer random dsDNA library, 0.1% formaldehyde crosslink after washing; high values mean tight binding
# FLI1 = target: T1, FLI1 (Homo sapiens, UniProt Q01543 1-452); details: protein: recombinant; tags: N-terminal GST; dsDNA, one strand shown
# T1 sequence: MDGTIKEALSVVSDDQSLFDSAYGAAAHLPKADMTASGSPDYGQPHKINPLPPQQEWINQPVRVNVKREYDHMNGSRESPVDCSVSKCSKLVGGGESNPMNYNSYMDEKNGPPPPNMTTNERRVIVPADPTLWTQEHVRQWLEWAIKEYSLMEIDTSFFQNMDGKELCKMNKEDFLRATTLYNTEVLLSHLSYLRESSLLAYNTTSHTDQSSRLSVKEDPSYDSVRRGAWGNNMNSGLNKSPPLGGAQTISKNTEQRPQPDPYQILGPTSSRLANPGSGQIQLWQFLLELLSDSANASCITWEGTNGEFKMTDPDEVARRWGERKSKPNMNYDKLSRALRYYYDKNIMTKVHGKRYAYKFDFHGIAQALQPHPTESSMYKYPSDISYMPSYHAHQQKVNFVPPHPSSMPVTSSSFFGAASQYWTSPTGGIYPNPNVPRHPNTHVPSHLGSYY
# Method in brief: (§1)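 A tag-only sample was pooled with DNA-barcoded human transcription factors that had been expressed in yeast as GST fusions and captured on glutathione beads. The pools were incubated for 30 min at room temperature with 200 nmole of a random double-stranded 16-mer DNA library in Tris/NaCl/DTT/glycerol buffer, then washed, crosslinked with 0.1% formaldehyde, proximity-ligated (BsaI/T4 ligase, 1 h, 37 °C), PCR-amplified and sequenced on an Illumina NextSeq500. Binding signal is each hexamer's read frequency for a factor divided by its frequency for the tag-only sample.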
# ELK1 = target: T2, ELK1 (Homo sapiens, UniProt P19419 1-428); details: protein: recombinant; tags: N-terminal GST; dsDNA, one strand shown
# T2 sequence: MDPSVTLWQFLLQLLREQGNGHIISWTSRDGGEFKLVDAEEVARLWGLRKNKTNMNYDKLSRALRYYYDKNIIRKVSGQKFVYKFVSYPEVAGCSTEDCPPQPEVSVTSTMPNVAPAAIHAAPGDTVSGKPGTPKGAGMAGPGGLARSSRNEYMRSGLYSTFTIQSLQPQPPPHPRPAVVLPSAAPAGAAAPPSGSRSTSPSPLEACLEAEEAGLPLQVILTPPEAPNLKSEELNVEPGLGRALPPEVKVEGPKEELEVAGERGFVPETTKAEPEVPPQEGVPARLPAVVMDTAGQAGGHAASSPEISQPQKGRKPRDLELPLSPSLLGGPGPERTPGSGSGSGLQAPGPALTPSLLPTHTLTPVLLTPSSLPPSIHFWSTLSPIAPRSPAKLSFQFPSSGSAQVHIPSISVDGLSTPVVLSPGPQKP
# Method in brief: as §1
# GABPA = target: T3, GABPA (Homo sapiens, UniProt Q06546 1-454); details: protein: recombinant; tags: N-terminal GST; dsDNA, one strand shown
# T3 sequence: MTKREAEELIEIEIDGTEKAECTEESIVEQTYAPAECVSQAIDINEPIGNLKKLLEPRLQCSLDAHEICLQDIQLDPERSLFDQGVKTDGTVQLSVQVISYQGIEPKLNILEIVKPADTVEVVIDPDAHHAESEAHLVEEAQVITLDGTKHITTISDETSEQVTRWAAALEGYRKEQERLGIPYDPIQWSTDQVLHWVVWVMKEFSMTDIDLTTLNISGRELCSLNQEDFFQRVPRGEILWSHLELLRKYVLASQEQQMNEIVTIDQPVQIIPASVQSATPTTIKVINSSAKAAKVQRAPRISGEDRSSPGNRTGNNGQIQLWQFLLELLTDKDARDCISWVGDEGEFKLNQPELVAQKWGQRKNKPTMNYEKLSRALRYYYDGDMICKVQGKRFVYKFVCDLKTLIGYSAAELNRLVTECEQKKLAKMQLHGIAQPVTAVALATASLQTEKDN
# Method in brief: as §1
# ERG = target: T4, ERG (Homo sapiens, UniProt P11308 1-479); details: protein: recombinant; tags: N-terminal GST; dsDNA, one strand shown
# T4 sequence: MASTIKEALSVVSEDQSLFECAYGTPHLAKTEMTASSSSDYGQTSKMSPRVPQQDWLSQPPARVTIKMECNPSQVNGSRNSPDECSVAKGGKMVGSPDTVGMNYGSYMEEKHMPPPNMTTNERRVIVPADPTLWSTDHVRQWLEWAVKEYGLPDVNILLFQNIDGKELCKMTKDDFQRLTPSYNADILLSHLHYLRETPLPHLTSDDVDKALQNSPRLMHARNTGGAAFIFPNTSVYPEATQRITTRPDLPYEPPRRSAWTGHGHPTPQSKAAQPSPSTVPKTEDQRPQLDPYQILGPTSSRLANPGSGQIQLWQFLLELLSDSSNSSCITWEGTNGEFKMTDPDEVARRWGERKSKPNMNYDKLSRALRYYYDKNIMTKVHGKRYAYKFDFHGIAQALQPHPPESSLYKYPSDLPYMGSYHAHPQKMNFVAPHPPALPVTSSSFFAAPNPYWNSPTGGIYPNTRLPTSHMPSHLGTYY
# Method in brief: as §1
# ELF1 = ELF1 (Homo sapiens, UniProt P32519 1-619); details: protein: recombinant; tags: N-terminal GST; dsDNA, one strand shown
# Sequence of ELF1 (P32519 whole entry): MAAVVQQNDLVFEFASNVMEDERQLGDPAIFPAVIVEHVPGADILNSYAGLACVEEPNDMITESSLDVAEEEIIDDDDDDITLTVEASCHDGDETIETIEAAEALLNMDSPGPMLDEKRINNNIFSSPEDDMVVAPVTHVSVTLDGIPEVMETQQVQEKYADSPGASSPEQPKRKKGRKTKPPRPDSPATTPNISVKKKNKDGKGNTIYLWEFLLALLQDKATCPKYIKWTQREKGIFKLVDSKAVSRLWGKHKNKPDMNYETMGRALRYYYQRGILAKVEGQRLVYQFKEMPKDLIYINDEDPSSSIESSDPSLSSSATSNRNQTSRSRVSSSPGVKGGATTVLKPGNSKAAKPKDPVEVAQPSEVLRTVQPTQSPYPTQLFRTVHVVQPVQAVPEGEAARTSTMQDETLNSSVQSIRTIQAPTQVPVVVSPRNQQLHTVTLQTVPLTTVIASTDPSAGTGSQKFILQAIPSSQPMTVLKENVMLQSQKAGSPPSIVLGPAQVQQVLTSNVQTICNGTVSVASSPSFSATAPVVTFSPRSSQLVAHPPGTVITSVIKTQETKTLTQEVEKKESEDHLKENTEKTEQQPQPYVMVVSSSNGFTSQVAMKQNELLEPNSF
# Method in brief: as §1
# EHF = target: T5, EHF (Homo sapiens, UniProt Q9NZC4 1-300); details: protein: recombinant; tags: N-terminal GST; dsDNA, one strand shown
# T5 sequence: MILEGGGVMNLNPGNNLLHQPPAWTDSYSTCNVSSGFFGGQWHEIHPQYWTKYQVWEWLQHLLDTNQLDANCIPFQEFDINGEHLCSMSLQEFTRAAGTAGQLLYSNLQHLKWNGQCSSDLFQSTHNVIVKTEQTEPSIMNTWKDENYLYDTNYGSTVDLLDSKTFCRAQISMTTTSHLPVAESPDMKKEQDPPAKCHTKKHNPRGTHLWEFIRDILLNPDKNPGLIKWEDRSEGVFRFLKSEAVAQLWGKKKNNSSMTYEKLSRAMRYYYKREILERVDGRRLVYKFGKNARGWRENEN
# Method in brief: as §1
# SPI1 = SPI1 (Homo sapiens, UniProt P17947 1-270); details: protein: recombinant; tags: N-terminal GST; dsDNA, one strand shown
# Method in brief: as §1
# SPIB = SPIB (Homo sapiens, UniProt Q01892 1-262); details: protein: recombinant; tags: N-terminal GST; dsDNA, one strand shown
# Sequence of SPIB (Q01892 whole entry): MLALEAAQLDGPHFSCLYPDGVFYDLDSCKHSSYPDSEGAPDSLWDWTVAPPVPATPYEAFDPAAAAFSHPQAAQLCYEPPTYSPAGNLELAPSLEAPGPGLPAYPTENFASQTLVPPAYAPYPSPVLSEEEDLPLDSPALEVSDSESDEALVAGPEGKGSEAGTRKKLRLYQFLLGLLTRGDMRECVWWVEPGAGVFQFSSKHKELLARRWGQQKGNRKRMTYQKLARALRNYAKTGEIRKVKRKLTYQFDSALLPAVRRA
# Method in brief: as §1
# ELK3 = target: T6, ELK3 (Homo sapiens, UniProt P41970 1-407); details: protein: recombinant; tags: N-terminal GST; dsDNA, one strand shown
# T6 sequence: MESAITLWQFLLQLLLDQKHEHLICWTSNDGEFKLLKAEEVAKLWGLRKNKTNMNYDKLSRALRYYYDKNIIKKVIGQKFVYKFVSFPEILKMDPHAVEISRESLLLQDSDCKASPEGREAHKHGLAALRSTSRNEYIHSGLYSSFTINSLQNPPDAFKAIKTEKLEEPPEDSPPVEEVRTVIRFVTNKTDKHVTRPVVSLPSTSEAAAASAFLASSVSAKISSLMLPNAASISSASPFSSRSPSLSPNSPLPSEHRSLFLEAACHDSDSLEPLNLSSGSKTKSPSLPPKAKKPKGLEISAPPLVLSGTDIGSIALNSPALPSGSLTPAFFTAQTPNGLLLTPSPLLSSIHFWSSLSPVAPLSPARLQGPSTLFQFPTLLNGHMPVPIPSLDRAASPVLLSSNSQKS
# Method in brief: as §1
# FEV = target: T7, FEV (Homo sapiens, UniProt Q99581 1-238); details: protein: recombinant; tags: N-terminal GST; dsDNA, one strand shown
# T7 sequence: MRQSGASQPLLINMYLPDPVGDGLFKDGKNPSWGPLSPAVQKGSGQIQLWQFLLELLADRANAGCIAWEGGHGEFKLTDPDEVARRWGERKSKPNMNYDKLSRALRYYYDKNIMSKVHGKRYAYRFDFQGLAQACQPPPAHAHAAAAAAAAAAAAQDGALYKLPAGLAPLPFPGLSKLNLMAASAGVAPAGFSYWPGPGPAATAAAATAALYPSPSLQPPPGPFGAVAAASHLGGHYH
# Method in brief: as §1
# ETV5 = ETV5 (Homo sapiens, UniProt P41161 1-510); details: protein: recombinant; tags: N-terminal GST; dsDNA, one strand shown
# Sequence of ETV5 (P41161 whole entry): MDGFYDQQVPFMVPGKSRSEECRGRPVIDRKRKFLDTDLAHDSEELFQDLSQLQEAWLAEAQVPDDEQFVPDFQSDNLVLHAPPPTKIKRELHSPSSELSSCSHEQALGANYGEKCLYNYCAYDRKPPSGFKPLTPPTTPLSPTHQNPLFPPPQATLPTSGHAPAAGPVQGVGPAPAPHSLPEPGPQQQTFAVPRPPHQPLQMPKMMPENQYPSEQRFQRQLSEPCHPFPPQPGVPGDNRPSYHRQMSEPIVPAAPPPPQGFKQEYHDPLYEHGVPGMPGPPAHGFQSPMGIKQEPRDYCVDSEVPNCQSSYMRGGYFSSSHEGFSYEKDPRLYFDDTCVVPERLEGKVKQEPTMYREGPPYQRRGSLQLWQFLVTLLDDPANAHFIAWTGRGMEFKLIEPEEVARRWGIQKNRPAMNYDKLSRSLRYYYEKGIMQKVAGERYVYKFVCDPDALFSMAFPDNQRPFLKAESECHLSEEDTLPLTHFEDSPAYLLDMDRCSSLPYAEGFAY
# Method in brief: as §1
# HSF1 = HSF1 (Homo sapiens, UniProt Q00613 1-529); details: protein: recombinant; tags: N-terminal GST; chain copies: 3; dsDNA, one strand shown
# Sequence of HSF1 (Q00613 whole entry): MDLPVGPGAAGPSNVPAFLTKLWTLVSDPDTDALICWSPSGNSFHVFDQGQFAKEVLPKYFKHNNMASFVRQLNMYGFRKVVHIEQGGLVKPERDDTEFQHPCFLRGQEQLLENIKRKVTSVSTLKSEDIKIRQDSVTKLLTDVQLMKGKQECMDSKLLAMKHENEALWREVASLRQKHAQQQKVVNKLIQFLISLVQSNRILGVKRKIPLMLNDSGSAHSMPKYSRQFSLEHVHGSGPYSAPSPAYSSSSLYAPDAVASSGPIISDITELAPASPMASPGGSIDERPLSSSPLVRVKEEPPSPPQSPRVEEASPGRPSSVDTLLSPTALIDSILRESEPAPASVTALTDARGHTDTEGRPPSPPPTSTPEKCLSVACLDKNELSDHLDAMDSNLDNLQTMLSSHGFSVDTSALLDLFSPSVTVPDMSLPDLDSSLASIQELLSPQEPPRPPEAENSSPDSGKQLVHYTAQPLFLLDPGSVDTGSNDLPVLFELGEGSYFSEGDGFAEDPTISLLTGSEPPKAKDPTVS
# Method in brief: as §1
# SPIC = target: T8, SPIC (Homo sapiens, UniProt Q8N5J4 1-248); details: protein: recombinant; tags: N-terminal GST; dsDNA, one strand shown
# T8 sequence: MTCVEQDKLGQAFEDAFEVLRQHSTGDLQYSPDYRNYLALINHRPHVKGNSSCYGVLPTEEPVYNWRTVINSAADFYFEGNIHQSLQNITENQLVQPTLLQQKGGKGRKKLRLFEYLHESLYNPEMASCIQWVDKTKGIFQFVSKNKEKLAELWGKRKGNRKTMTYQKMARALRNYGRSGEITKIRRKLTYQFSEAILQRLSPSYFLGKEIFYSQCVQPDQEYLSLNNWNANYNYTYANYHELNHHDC
# Method in brief: as §1
# ELF4 = ELF4 (Homo sapiens, UniProt Q99607 1-663); details: protein: recombinant; tags: N-terminal GST; dsDNA, one strand shown
# Sequence of ELF4 (Q99607 whole entry): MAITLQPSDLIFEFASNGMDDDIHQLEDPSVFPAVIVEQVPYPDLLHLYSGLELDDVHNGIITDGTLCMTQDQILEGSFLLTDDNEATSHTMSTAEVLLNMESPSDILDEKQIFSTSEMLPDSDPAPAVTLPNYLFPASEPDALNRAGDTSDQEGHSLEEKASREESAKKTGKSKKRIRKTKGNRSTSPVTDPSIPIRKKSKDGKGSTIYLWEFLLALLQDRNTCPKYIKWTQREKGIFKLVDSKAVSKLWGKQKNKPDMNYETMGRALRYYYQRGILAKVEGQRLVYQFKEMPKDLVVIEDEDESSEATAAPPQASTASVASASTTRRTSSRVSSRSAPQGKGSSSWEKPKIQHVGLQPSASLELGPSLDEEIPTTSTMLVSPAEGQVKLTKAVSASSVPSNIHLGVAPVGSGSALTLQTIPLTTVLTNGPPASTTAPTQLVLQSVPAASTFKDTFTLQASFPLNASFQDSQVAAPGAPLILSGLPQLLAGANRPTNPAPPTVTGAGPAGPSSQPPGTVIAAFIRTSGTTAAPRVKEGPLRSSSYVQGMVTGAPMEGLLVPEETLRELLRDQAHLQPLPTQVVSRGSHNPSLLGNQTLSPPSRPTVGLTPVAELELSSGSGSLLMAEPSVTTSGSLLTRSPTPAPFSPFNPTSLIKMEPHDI
# Method in brief: as §1
# ELK4 = target: T9, ELK4 (Homo sapiens, UniProt P28324-2 1-405); details: protein: recombinant; tags: N-terminal GST; dsDNA, one strand shown
# T9 sequence: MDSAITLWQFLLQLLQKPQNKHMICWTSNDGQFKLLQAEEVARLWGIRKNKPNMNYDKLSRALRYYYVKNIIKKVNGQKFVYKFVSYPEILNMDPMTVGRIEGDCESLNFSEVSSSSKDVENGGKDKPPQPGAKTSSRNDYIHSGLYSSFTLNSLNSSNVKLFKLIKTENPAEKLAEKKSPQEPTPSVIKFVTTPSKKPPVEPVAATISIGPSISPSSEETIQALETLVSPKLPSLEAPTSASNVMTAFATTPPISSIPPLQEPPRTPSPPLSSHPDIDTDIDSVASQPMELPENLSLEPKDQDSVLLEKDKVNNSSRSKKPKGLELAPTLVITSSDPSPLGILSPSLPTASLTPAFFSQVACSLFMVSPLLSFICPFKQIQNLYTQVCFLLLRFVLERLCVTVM
# Method in brief: as §1
# ETV2 = target: T10, ETV2 (Homo sapiens, UniProt O00321 1-342); details: protein: recombinant; tags: N-terminal GST; dsDNA, one strand shown
# T10 sequence: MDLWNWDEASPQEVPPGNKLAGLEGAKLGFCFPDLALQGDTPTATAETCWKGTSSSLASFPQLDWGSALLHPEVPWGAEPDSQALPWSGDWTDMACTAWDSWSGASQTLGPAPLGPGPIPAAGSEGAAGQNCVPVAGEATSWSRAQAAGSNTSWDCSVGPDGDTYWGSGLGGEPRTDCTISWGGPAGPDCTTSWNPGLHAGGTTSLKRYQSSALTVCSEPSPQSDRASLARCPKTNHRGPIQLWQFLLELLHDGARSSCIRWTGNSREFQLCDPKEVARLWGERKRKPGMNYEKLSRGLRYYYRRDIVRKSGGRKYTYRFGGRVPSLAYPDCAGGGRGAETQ
# Method in brief: as §1
# ELF3 = target: T11, ELF3 (Homo sapiens, UniProt P78545 1-371); details: protein: recombinant; tags: N-terminal GST; dsDNA, one strand shown
# T11 sequence: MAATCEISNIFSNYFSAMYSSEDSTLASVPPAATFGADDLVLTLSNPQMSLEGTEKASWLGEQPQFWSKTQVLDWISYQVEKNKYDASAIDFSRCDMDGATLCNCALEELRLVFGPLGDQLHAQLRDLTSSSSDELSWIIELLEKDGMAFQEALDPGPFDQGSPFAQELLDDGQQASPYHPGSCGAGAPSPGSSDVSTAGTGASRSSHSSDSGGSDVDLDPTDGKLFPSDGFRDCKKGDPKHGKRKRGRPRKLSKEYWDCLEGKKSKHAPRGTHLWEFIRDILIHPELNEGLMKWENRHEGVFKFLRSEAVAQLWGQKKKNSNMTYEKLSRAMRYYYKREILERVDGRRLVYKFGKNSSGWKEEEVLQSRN
# Method in brief: as §1
# CRX = CRX (Homo sapiens, UniProt O43186 1-299); details: protein: recombinant; tags: N-terminal GST; dsDNA, one strand shown
# Sequence of CRX (O43186 whole entry): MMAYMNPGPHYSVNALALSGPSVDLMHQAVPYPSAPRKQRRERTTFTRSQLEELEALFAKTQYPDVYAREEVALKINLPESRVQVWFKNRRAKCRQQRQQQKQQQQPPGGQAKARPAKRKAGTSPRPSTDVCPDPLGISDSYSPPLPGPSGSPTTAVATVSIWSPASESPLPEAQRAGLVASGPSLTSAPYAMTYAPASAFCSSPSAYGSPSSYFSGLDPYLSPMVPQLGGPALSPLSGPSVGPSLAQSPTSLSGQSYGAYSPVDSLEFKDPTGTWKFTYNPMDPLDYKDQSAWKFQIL
# Method in brief: as §1
# ETV1 = ETV1 (Homo sapiens, UniProt P50549 1-477); details: protein: recombinant; tags: N-terminal GST; dsDNA, one strand shown
# Sequence of ETV1 (P50549 whole entry): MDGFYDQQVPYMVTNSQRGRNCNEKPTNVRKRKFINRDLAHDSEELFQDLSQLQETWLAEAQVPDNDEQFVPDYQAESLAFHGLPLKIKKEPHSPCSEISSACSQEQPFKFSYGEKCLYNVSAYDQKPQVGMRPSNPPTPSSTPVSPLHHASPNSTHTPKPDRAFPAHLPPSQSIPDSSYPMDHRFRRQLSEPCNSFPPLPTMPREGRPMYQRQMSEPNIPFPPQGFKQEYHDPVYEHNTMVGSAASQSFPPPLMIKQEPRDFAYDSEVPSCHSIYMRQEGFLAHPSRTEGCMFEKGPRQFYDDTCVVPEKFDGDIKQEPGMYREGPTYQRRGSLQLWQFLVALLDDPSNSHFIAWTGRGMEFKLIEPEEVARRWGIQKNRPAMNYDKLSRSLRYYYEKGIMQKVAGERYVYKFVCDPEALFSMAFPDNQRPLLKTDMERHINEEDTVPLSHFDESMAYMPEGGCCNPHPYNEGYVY
# Method in brief: as §1
sequence,measurement,setting,value
GACCTT,binding signal,FLI1,"1.65 fold enrichment (6-mer frequency, TF over GST control)"
same,binding signal,ELK1,"1.68 fold enrichment (6-mer frequency, TF over GST control)"
same,binding signal,GABPA,"1.65 fold enrichment (6-mer frequency, TF over GST control)"
same,binding signal,ERG,"1.46 fold enrichment (6-mer frequency, TF over GST control)"
same,binding signal,ELF1,"1.58 fold enrichment (6-mer frequency, TF over GST control)"
same,binding signal,EHF,"1.46 fold enrichment (6-mer frequency, TF over GST control)"
same,binding signal,SPI1,"1.47 fold enrichment (6-mer frequency, TF over GST control)"
same,binding signal,SPIB,"1.51 fold enrichment (6-mer frequency, TF over GST control)"
same,binding signal,ELK3,"1.55 fold enrichment (6-mer frequency, TF over GST control)"
same,binding signal,FEV,"1.6 fold enrichment (6-mer frequency, TF over GST control)"
same,binding signal,ETV5,"1.55 fold enrichment (6-mer frequency, TF over GST control)"
same,binding signal,HSF1,"1.52 fold enrichment (6-mer frequency, TF over GST control)"
same,binding signal,SPIC,"1.74 fold enrichment (6-mer frequency, TF over GST control)"
same,binding signal,ELF4,"1.73 fold enrichment (6-mer frequency, TF over GST control)"
same,binding signal,ELK4,"1.61 fold enrichment (6-mer frequency, TF over GST control)"
same,binding signal,ETV2,"1.63 fold enrichment (6-mer frequency, TF over GST control)"
same,binding signal,ELF3,"1.49 fold enrichment (6-mer frequency, TF over GST control)"
same,binding signal,CRX,"1.31 fold enrichment (6-mer frequency, TF over GST control)"
same,binding signal,ETV1,"1.48 fold enrichment (6-mer frequency, TF over GST control)"
